This note sets out measurements from PubChem BioAssay (NCATS).

Experiment [1] in a line: AP1 Signaling Pathway (AID 357). Further: on the % scale 0 is the no-effect control and ±100 the full control effect. Particulars: ME-180 AP-1-bla reporter, EGF-induced, beta-lactamase ratio, 5 h. The procedure, abridged:
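AP-1-bla ME-180 cells with beta-lactamase reporter under AP-1 response element, stimulated with EC50 EGF; compounds titrated, 5 hours at 37 degrees Celsius. CCF4 read at 460/530 nm ratio; positive and negative modulators judged by AC50.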

Experiment [2] deals with Cytochrome P450 1A2 (Homo sapiens) (UniProt P05177). The experiment is described as follows: p450-cyp1a2 (AID 410; calls by dose curve; further: potency means the concentration at half of the fitted maximal effect;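 on activity change, negative = inhibition: -100% = full effect of reference inhibitor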). Conditions: recombinant CYP1A2, luciferin-ME demethylation, luminescence; series mostly up to 25.6 µM. The procedure, abridged: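 Luminescent demethylation readout: Luciferin-ME (100uM, equal to Km) turned over by 20nM CYP1A2 for 60 min at room temperature after NADPH regeneration addition, following 10 min compound preincubation. Normalization used 57 uM furafylline as full inhibition.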
Cytochrome P450 1A2 (Homo sapiens), sequence (P05177 whole entry, looked up): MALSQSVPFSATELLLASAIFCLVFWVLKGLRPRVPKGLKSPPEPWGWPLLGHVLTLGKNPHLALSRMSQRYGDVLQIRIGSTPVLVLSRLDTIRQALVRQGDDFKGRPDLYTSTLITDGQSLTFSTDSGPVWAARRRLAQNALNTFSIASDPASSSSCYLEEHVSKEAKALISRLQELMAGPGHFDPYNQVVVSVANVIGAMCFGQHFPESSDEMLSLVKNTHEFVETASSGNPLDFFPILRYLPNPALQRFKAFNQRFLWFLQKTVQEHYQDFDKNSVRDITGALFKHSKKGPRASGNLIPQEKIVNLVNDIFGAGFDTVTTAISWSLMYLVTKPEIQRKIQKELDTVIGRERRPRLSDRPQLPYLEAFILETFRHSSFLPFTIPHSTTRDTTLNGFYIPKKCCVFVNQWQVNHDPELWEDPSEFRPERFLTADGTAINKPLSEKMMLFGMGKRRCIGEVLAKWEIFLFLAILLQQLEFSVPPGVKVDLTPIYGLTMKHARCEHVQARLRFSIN

Experiment [3] in a line: NFAT Signaling Pathway (AID 444).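 Further: carbachol stimulus at about its EC50 of 1 µM final; on the % scale 0 is the no-effect control and ±100 the full control effect.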 Particulars: Jurkat NFAT-bla M1, carbachol, beta-lactamase ratio, 5 h. The gist of the method:
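Jurkat cells with NFAT-driven β-lactamase reporter and co-expressed M1 receptor, stimulated with carbachol (final 1 uM, ~EC50), compound titration, 5 h at 37 °C. CCF4 loaded 1 h at RT; 460/530 nm ratio gave %activity and AC50.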

Experiment [4] can be described thus: Stat Signaling Pathway (AID 446).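 Further: ME-180 cervical cancer cells given 40 pM IL-6 alongside compound; SIE-controlled beta-lactamase reporter measured as 460/530 nm FRET emission ratio; on the % scale 0 is the no-effect control and ±100 the full control effect.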 Conditions: ME-180 (cervical carcinoma) SIE beta-lactamase reporter, IL-6 stimulated, 5 h. The procedure, abridged:
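Compound effects on IL-6-induced STAT reporter activity were measured in ME-180 cells. After overnight culture, cells were co-treated with 40 pM IL-6 for 5 hrs before beta-lactamase substrate loading at room temperature.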

In experiment [5] the target is Glucocorticoid receptor (Homo sapiens) (UniProt P04150). The experiment is described as follows: GR-GFP Redistribution (AID 450;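 active means compounds whose dose series gives a full or clear partial fitted curve of increased nuclear translocation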; further: potency means the concentration at half of the fitted maximal effect). Particulars: U2OS GR-GFP nuclear translocation, laser cytometry, 2 h.
Glucocorticoid receptor (Homo sapiens), sequence (P04150 whole entry, looked up): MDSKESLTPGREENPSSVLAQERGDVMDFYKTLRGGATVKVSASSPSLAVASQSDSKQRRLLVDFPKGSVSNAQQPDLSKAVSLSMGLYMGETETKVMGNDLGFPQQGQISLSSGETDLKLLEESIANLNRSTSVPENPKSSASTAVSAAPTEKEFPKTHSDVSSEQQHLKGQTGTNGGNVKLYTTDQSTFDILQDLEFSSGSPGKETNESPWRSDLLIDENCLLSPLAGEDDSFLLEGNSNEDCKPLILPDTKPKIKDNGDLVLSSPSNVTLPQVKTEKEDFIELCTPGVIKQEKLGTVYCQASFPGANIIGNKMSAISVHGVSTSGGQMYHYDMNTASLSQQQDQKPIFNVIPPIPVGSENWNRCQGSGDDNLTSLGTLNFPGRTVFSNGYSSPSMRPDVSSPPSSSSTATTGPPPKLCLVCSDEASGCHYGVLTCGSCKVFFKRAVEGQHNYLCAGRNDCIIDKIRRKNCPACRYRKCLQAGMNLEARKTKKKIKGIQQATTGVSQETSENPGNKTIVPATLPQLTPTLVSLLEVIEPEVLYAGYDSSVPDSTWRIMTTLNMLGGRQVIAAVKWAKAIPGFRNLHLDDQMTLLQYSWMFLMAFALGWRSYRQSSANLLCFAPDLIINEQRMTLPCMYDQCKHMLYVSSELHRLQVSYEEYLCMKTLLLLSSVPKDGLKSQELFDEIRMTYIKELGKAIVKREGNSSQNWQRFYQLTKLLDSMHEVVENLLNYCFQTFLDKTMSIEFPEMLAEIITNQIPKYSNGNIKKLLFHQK
The target is the same in experiment [6]. Briefly: GR-EFC Redistribution (AID 451; calls by dose curve; further: potency means the concentration at half of the fitted maximal effect). Conditions: CHO-K1 GR-EFC translocation, beta-gal luminescence, 2 h. The gist of the method:
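CHO-K1 cells expressing nuclear EA and GR-ED fragments of b-gal; compounds titrated up to 46 uM final, 2 h at 37 C. GR nuclear translocation read as complemented b-gal luminescence after 1 h RT detection.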

For experiment [7], the target named is Mitogen-activated protein kinase 10 (Mus musculus) (UniProt Q61831). Briefly: JNK3 AlphaScreen Assay (AID 530).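 Further: kinase came from lysate of stimulated human HepG2 cells; signal reports phosphorylation of biotinylated GST-cJun 1-79 at Ser73 with 10 µM ATP; on the % scale 0 is the no-effect control and ±100 the full control effect.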 Conditions: JNK3 lysate, c-Jun phosphorylation; series mostly up to 25.6 µM. The gist of the method:
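Activity was read by AlphaScreen after JNK3-containing HepG2 lysate (cytokine pre-activated) phosphorylated biotinylated GST-cJun with 10 uM ATP at room temperature. Phospho-Ser73 cJun antibody with Protein-A acceptor beads provided detection.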

The nature of experiment [8]: Cell Viability - Jurkat (AID 426;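 active means dose-dependent loss of cell ATP signal giving a full or clear fitted curve, ranked by lower potency value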;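 further: potency means the concentration at half of the fitted maximal effect; cells exposed to compound for 40 hours at 37 °C before ATP read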). Conditions: qHTS. The gist of the method: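 Cytotoxicity taken as drop in cellular ATP (CellTiter-Glo luminescence, 20 min room temperature) after 40 hr, 37C treatment of 5000 Jurkat Clone E6-1 cells per well; concentration-response fitted with Hill equation for AC50.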
A short description of experiment [9]: Cell Viability - MRC5 (AID 434; calls by dose curve;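 further: potency means the concentration at half of the fitted maximal effect; cells exposed to compound for 40 hours at 37 °C; potency reflects cytotoxicity seen as loss of intracellular ATP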). Conditions: MRC5 lung fibroblast viability, qHTS. The gist of the method:
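ATP luminescence read-out (CellTiter-Glo, 20 min RT) after 40 hr, 37 °C compound exposure of 1500 MRC5 cells/well. Data normalized to DMSO (basal) and 100 uM tamoxifen (100% inhibition); AC50 from standard Hill equation.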

The nature of experiment [10]: Cell Viability - SK-N-SH (AID 435; calls by dose curve; further: potency means the concentration at half of the fitted maximal effect). Conditions: SK-N-SH neuroblastoma cell viability qHTS. The procedure, abridged:
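Luminescent ATP signal served as the viability read-out after 40 hours of compound treatment of human neuroblastoma SK-N-SH cells. Concentration-response data, scaled between DMSO and 100 uM tamoxifen, gave AC50 values by standard Hill modeling.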

Experiment [11] can be described thus: Cell Viability - N2a (AID 540; active means well fitted curve in the direction sought with a large enough effect; an effect the other way counts as inactive or inconclusive; further: nearly all actives have a fitted effect of over 45% in size; further: potency means the concentration at half of the fitted maximal effect;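 on activity change, negative = cytotoxicity: plate controls were DMSO alone for no effect and tamoxifen control for full effect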). Particulars: N2a mouse neuroblastoma cell viability; activity change, negative = cytotoxicity: at 92.2 µM (top of the series). The gist of the method: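 CellTiter-Glo ATP luminescence, read 20 min after reagent at room temperature, reported viability following 40 h compound treatment at 37 °C. N2a mouse neuroblastoma cells seeded 1500/well; Hill equation gave AC50.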

A short description of experiment [12]: Cell Viability - NIH 3T3 (AID 541; active means well fitted curve in the direction sought with a large enough effect; an effect the other way counts as inactive or inconclusive; further: nearly all actives have a fitted effect of over 25% in size; further: potency means the concentration at half of the fitted maximal effect;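 on activity change, negative = cytotoxicity: plate controls were DMSO alone for no effect and tamoxifen positive control for full effect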). Particulars: NIH 3T3 cell viability, qHTS; activity change, negative = cytotoxicity: at 92.2 µM (top of the series). The gist of the method: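 Intracellular ATP (CellTiter-Glo luminescence, 20 min at room temperature) measured after 40 hr compound exposure at 37 °C of 1000 NIH 3T3 mouse fibroblasts/well in complete medium; AC50 derived by Hill-equation modelling of qHTS concentration-response curves.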

The nature of experiment [13]: Cell Viability - HUV-EC-C (AID 542; active means well fitted curve in the direction sought with a large enough effect; an effect the other way counts as inactive or inconclusive; further: nearly all actives have a fitted effect of over 35% in size; further: potency means the concentration at half of the fitted maximal effect). Particulars: HUV-EC-C endothelial cell viability, qHTS; series mostly up to 92.2 µM. The gist of the method: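 CellTiter-Glo luminescence measured ATP loss in HUV-EC-C cells (1000/well) after 40 hr compound exposure at 37 °C, in complete culture medium. Concentration-response data were Hill-fitted to give AC50.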
Experiment [14] in a line: Cell Viability - SH-SY5Y (AID 544; active means well fitted curve in the direction sought with a large enough effect; an effect the other way counts as inactive or inconclusive; further: nearly all actives have a fitted effect of over 55% in size; further: potency means the concentration at half of the fitted maximal effect;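 on viability change, negative = cytotoxic: 0% = DMSO alone and -100% = 100 µM tamoxifen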). Conditions: SH-SY5Y neuroblastoma cell viability; viability change, negative = cytotoxic: at 92.2 µM (top of the series). The gist of the method:
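Cytotoxicity measured via ATP-dependent luciferase luminescence (CellTiter-Glo) following 40 h, 37 °C exposure of 1500 SH-SY5Y cells per well. Concentration-response data were fitted with the standard Hill equation to give AC50.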

Experiment [15] can be described thus: Cell Viability - Renal Proximal Tubule (AID 545; active means well fitted curve in the direction sought with a large enough effect; an effect the other way counts as inactive or inconclusive;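 further: 0% = DMSO only and -100% = 100 µM tamoxifen; nearly all actives have a fitted effect of over 40% in size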). Conditions: renal proximal tubule cells viability, primary cells of rat origin; activity change, negative = cytotoxicity: at 91.7 µM (top of the series). The gist of the method: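 Luminescent ATP signal (CellTiter-Glo) served as the viability read-out after 40 hr compound exposure of freshly isolated rat proximal tubule cells at 37 °C. Concentration-dependent ATP loss was fitted with the Hill equation to give AC50.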

The nature of experiment [16]: Cell Viability - BJ (AID 421; calls by dose curve;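 further: potency means the concentration at half of the fitted maximal effect; cells exposed to compound for 40 hours at 37 °C before readout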). Particulars: BJ fibroblast viability, qHTS. The gist of the method: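 Luminescent ATP signal (CellTiter-Glo, 20 min at room temperature) served as the read-out of viable BJ cells after 40 hours of compound treatment. Responses were scaled between DMSO and 100 uM tamoxifen, and AC50 values were obtained by Hill modeling.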
A short description of experiment [17]: Cell Viability - HepG2 (AID 433; calls by dose curve; further: potency means the concentration at half of the fitted maximal effect). Particulars: qHTS. The procedure, abridged:
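Read-out is luciferase-based quantitation of cellular ATP as a measure of viable HepG2 cells after 40 h treatment at 37 °C. Signal decrease is scaled between DMSO-only and 100 uM tamoxifen controls, with AC50 fitted by the Hill equation.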

A short description of experiment [18]: Cell Viability - H-4-II-E (AID 543; active means well fitted curve in the direction sought with a large enough effect; an effect the other way counts as inactive or inconclusive; further: potency means the concentration at half of the fitted maximal effect; nearly all actives have a fitted effect of over 35% in size). Particulars: H-4-II-E rat hepatoma viability; series mostly up to 92.2 µM. The gist of the method: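 CellTiter-Glo luminescence (intracellular ATP) measured after 40 h compound exposure at 37 °C in H-4-II-E rat hepatoma cells seeded at 1500/well. Values are AC50s fitted with the standard Hill equation.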

Where “and” joins values, the source holds several entries; their conditions need not be identical. Equal entries are not always repeated. A number with no mark means an inactive call. Results filed as inconclusive are left out. Calls of active or inactive are those of the source. Unless noted, the call rests on the fitted dose curve; in most records, active means well fitted curve in either direction with a large enough effect (not every such curve was filed as active); inconclusive means small, poorly fitted or top-dose-only effect, or another doubt; inactive means flat fitted curve, though single readings scatter. Bounds are passed on as bounds.

As for `CCOC(=O)n1ccn(C)c1=S`, the activity change, negative = inhibition was 13.2% in experiment [1] (at 17.2 µM (top of the series)) and -13.3% in experiment [3] (at 17.2 µM (top of the series)). Also, the results for the Potency in experiment [2], in [5] and in experiment [6] were 12.6 µM (active), more than 20.6 µM and more than 20.6 µM, respectively. Moreover, the activity, negative = inhibition in experiment [4] (at 17.2 µM (top of the series)) was 4.14%. Besides, in experiment [7], the molecule was classed as inactive.

On to `CC(O)(P(=O)(O)O)P(=O)(O)O`, for which the activity change, negative = inhibition in experiment [1] (at 17.2 µM (top of the series)) is -1.23%; in experiment [3] (at 17.2 µM (top of the series)), -2.6%. Besides, the Potency result in experiment [2] was “inactive”. In experiment [4] (at 17.2 µM (top of the series)), the activity, negative = inhibition is 3.57%. The molecule was classed as inactive in experiment [7].

Turning to `CC(C)(C(=O)c1cccnc1)c1cccnc1`, the values for the activity change, negative = inhibition in experiment [1] (at 17.2 µM (top of the series)) and in experiment [3] (at 17.2 µM (top of the series)) were 1.77% and -2.38%, respectively. In addition, the Potency in experiment [2] is 12.6 µM (active); in experiment [5] it was more than 20.6 µM; in experiment [6] it was more than 20.6 µM. Besides, the activity, negative = inhibition in experiment [4] (at 17.2 µM (top of the series)) is -5.5%. Also, the outcome in [7] was inactive.

On to `CC(C)NC[C@@H](O)COc1cccc2ccccc12`, for which the activity change, negative = inhibition in [1] (at 17.2 µM (top of the series)) is 7.5% and 12.8% and 4.83%; in [1] (at 38 µM (top of the series)), 17.5% and 11.4%; in experiment [3] (at 17.2 µM (top of the series)), 5.75% and 5.85% and -11.9%; in [3] (at 38 µM (top of the series)), 4.84% and 0.806%. Further, the activity, negative = inhibition in [4] (at 17.2 µM (top of the series)) is -2.8% and 2.51% and -11.2%; in [4] (at 38 µM (top of the series)) it was 8.52% and -21.7%. The outcome in experiment [7] was inactive.

With `C=C(CC)C(=O)c1ccc(OCC(=O)O)c(Cl)c1Cl`, the activity change, negative = inhibition was -11.1% and -7.79% in experiment [1] (at 17.2 µM (top of the series)); -133% (active) in experiment [3] (at 17.2 µM (top of the series)). The Potency entry in experiment [2] and in experiment [13] was “inactive” in each case. For the same molecule, the Potency is 9.25 µM (active) in [8]; more than 92 µM in [9]; 45.3 µM (active) in experiment [10]; more than 20.6 µM in experiment [5]; more than 20.6 µM in experiment [6]. The activity, negative = inhibition in experiment [4] (at 17.2 µM (top of the series)) is -17.9%. Besides, the call in experiment [7] was inactive. Besides, the activity change, negative = cytotoxicity is -112% (active) in experiment [11], -86.1% (active) in experiment [12] and -86.3% (active) in experiment [15]. Besides, in experiment [14], the viability change, negative = cytotoxic is -99.4% (active).

In the case of `Oc1ccc(O)cc1`, the activity change, negative = inhibition is -22.8% in [1] (at 38 µM (top of the series)) and -5.74% in experiment [3] (at 38 µM (top of the series)). Besides, the Potency result in [2] was “inactive”. In addition, the Potency in [16] was more than 92 µM; in [8], 4.41 µM (active); in [17], more than 92 µM; in [9], more than 92 µM; in experiment [5], more than 46 µM; in experiment [6], more than 46 µM. Moreover, the Potency in [11] is 20 µM (active); in experiment [12] it was 20 µM (active); in [13] it was 39.8 µM (active); in experiment [18], 79.4 µM (active); in experiment [14] it was 3.16 µM (active). In experiment [4] (at 38 µM (top of the series)), the activity, negative = inhibition was 3.99%. Moreover, the molecule was called inactive in experiment [7].
